In PubChem BioAssay AID1159580 (chemical genetic matrix, 2015):
Screen size: about 5,500 compounds; about 2,000 (36%) were called active. Not shown: some 18% with an inconclusive outcome. Cut-off read from the data, not from the text of the source: active = normalized growth mostly below about 0.91 (no sharp cut-off); inconclusive = no clear call, values can overlap the other calls; inactive = mostly above about 0.92. The list shows a part of the results.

Assay: chemical genetic growth profiling, strain panel (AID 1159580);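 note: tested at 20 µM; growth read once vehicle control cultures reached saturation at 30 °C; 1 = growth at the plate median or of vehicle wells; lower values mean less growth of the strain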
Conditions: S. cerevisiae deletion strains, growth OD

Measured: normalized growth

O[C@@H]1[C@H](O)CO[C@H]1O
inactive: locus YHR030C, strain SLT2, stronger effect = lower value 0.995 | locus YHR079C, strain IRE1, stronger effect = lower value 0.997 | locus YJL095W, strain BCK1, stronger effect = lower value 1.01 | locus YJR066W, strain TOR1, stronger effect = lower value 0.945 | locus YLR113W, strain HOG1, stronger effect = lower value 1 | locus YNL183C, strain NPR1, stronger effect = lower value 0.965 | locus YOR231W, strain MKK1, stronger effect = lower value 0.992 | locus YPL256C, strain CLN2, stronger effect = lower value 0.988
